These results are taken from PubChem BioAssay (EPA / NIEHS).

For experiment [1], the target named is Myc proto-oncogene protein (Homo sapiens) (UniProt P01106). Nature of the experiment: ATG_Myc_CIS: Attagene CIS-FACTORIAL HepG2 Assay for human Myelocytomatosis (Myc) Proto-Oncogene Transcription Factor (AID 2282990). The settings on record: HepG2, Attagene cis-reporter transcription factor activity; actives raise or lower the signal. The procedure, abridged:
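Transiently transfected HepG2 cells bearing cis-promoter reporter units for endogenous transcription factors; 24 h exposure. Reporter mRNA measured by RT-PCR, 6-FAM primer extension, HpaI cut and capillary electrophoresis; bidirectional fit relative to DMSO.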

Experiment [2] is described as follows: ATG_NF_kB_CIS: Attagene CIS-FACTORIAL HepG2 Assay for human Nuclear Factor Kappa B (NF-kB) (AID 2282991). The settings on record: HepG2 Attagene cis-factorial NF-kB reporter mRNA; actives raise or lower the signal. The procedure, abridged:
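After 24 h compound incubation, transfected HepG2 cells yield total RNA; reporter cDNA is PCR-amplified, end-labelled with 6-FAM, HpaI-digested and analysed on a genetic analyser. Endogenous factor activity, DMSO-referenced bidirectional fit.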

Experiment [3] is described as follows: ATG_NRF2_ARE_CIS: Attagene CIS-FACTORIAL HepG2 Assay for human Nuclear Factor Erythroid 2 Related Factor 2 (NFR2) response to Antioxidant Response Elements (ARE) (AID 2282992). The settings on record: HepG2 Attagene ARE/NRF2 reporter, transcription factor activity; actives raise or lower the signal. The procedure, abridged:
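Endogenous transcription factor activity read out as reporter transcript levels (RT-PCR plus capillary electrophoresis, fluorescence) in transiently transfected HepG2 cells. Measured at 24 h after dosing; gain or loss of signal fitted versus DMSO.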

Experiment [4] in a line: ATG_Oct_MLP_CIS: Attagene CIS-FACTORIAL HepG2 Assay for human Octamer-Binding Transcription Factor (Oct) (AID 2282993). Conditions: HepG2 Attagene cis-factorial Oct reporter, mRNA; actives raise or lower the signal. The procedure, abridged:
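Using HepG2 cells bearing transfected cis-reporter constructs, mRNA induction was read after 24 h by fluorescent RT-PCR and capillary electrophoresis, with DMSO defining baseline for gain- or loss-of-signal fits.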

Experiment [5] in a line: BSK_3C_uPAR: BioMAP Diversity Plus: 3C Assay for Urokinase-type plasminogen activator receptor (uPAR) Biomarker Activity (AID 2282998). Conditions: BioMAP 3C HUVEC, uPAR biomarker ELISA; actives raise or lower the signal. The procedure, abridged:
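In this endothelial cell-based assay, human umbilical vein primary cells were treated with chemicals and harvested at 24 h. uPAR was quantified using ELISA, with gains or losses fitted relative to DMSO controls.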
A general note: ELISA stands for enzyme-linked immunosorbent assay.

A short description of experiment [6]: BSK_3C_VCAM1: BioMAP Diversity Plus: 3C Assay for Vascular cell adhesion molecule 1 (VCAM1) Biomarker Activity (AID 2282999). The settings on record: BioMAP 3C HUVEC, VCAM1 ELISA, cytokine-stimulated; actives raise or lower the signal. The method in brief:
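HUVEC primary cells, 24 h compound exposure; VCAM-1 by ELISA; gain/loss of signal fitted bidirectionally vs DMSO baseline.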

A short description of experiment [7]: BSK_4H_Eotaxin3: BioMAP Diversity Plus: 4H Assay for Eotaxin 3 Biomarker Activity (AID 2283000).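 As to outcome: CCL26 protein level quantified by ELISA in parallel with SRB cytotoxicity check.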 Conditions: primary human endothelial cells (HUVEC); actives raise or lower the signal. The method in brief:
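Endothelial primary cells (human umbilical vein) exposed to compound for 24 h. ELISA detection of Eotaxin-3.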

The target of experiment [8] is human Peroxisome Proliferator-activated Receptor alpha (PPARa), PPARA (gene 5465) (UniProt Q07869). Put plainly: ATG_PPARa_TRANS: Attagene TRANS-FACTORIAL HepG2 Assay for human Peroxisome Proliferator-activated Receptor alpha (PPARa) (AID 2283001; active = hit-call score of the fitted dose curve at least 0.9, where 1 is the maximum). The procedure, abridged: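 Transient HepG2 transfection, GAL4-UAS reporters, NR-Gal4 chimeras; 24 h compound exposure. Readout: reporter transcripts by RT-PCR, 6-FAM primer extension, HpaI digest, capillary electrophoresis. Positive direction vs DMSO baseline.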
Chain of human Peroxisome Proliferator-activated Receptor alpha (PPARa), PPARA (gene 5465) (Q07869 whole entry, looked up, the tested form may be a part): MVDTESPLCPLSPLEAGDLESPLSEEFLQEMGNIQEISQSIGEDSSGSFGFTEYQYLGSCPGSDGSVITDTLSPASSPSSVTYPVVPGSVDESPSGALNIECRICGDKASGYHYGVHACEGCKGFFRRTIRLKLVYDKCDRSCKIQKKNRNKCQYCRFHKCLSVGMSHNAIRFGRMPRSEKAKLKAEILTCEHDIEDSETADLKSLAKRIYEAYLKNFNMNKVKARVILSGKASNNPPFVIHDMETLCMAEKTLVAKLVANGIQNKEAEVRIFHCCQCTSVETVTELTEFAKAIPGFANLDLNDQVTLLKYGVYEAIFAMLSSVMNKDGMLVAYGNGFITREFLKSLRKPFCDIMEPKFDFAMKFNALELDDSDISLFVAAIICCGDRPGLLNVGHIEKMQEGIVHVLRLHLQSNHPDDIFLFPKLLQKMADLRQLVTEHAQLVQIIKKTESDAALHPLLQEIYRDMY

Experiment [9] addresses Cellular tumor antigen p53 (Homo sapiens) (UniProt P04637). Nature of the experiment: ATG_p53_CIS: Attagene CIS-FACTORIAL HepG2 Assay for human p53 Transcription Factor (AID 2282994). Conditions: HepG2 p53 cis-element reporter, Attagene mRNA; actives raise or lower the signal. The procedure, abridged: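 Endogenous p53 activity read in transiently transfected HepG2 from a cis-element-driven reporter transcript after 24 h exposure. RNA reverse-transcribed, PCR-amplified, fluorescently labelled and sized by capillary electrophoresis; gain or loss fitted against DMSO baseline.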

Experiment [10] can be described thus: BSK_3C_TissueFactor: BioMAP Diversity Plus: 3C Assay for Tissue Factor Biomarker Activity (AID 2282997). The settings on record: BioMAP 3C HUVEC, tissue factor biomarker readout; actives raise or lower the signal. The procedure, abridged:
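Cells used were primary human umbilical vein endothelial cells. They were dosed with chemical, and after 24 h Tissue Factor was quantified by ELISA. Curves were fitted bidirectionally with DMSO as baseline.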

Results filed as inconclusive are left out. Calls of active or inactive are those of the source. The calls were made as follows, unless noted: active = hit-call score of the fitted dose curve at least 0.9, where 1 is the maximum; inactive = score below 0.9.

Chain of Myc proto-oncogene protein (Homo sapiens) (P01106 whole entry, looked up): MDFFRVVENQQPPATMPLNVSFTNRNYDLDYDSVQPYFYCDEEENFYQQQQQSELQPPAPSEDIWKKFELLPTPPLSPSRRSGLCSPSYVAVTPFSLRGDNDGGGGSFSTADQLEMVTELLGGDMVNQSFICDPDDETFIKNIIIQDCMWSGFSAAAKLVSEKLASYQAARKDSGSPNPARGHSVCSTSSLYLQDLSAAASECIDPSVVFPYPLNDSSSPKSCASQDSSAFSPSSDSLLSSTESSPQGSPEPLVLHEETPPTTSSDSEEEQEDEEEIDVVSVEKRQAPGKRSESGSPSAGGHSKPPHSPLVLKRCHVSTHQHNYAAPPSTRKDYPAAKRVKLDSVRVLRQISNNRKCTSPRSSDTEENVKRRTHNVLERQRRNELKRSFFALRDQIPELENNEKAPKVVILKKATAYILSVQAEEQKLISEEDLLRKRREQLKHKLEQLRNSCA
Chain of Cellular tumor antigen p53 (Homo sapiens) (P04637 whole entry, looked up): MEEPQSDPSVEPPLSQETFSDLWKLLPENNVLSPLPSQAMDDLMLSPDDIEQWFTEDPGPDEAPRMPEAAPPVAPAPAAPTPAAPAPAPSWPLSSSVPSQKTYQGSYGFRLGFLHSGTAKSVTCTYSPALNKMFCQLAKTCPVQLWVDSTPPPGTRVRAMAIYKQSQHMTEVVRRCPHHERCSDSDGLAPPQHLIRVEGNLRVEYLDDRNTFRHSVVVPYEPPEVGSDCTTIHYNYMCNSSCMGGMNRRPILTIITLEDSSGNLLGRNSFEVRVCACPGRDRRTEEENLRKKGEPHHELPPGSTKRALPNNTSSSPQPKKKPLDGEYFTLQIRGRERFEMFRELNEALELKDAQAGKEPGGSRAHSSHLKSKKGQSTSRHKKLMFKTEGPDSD

Turning to `NC(=O)N(O)[C@@H]1COc2cc(OCc3ccccc3)ccc21`, the outcome in [1], in experiment [2], in [3], in experiment [4], in experiment [5] and in experiment [6] was inactive. Further, the result in experiment [7] and in experiment [8] was inactive.

As for `CCCCOC(=O)c1ccccc1`, the call in experiment [1], in [2], in experiment [3], in [4], in experiment [9] and in experiment [5] was inactive. For the same molecule, the outcome in experiment [6] and in [7] was inactive.

For the molecule `O=C(O)[C@H](O)[C@@H](O)C(=O)O`, the call in experiment [1], in [2], in experiment [3], in [4], in experiment [5] and in [6] was inactive. In experiment [7], the outcome was inactive.

For orientation: AC50 means the concentration giving half of the maximal activity seen. Consider `O=C(NO)C1(NS(=O)(=O)c2ccc(Oc3ccc(F)cc3)cc2)CCOCC1`, for which the molecule was classed as inactive in [1], in [2], in experiment [4], in [5], in experiment [6] and in experiment [7]. Besides, the half-maximal activity concentration (AC50) in experiment [3] was 33 µM (active).

`NC(=O)NN=Cc1ccc([N+](=O)[O-])o1`: the molecule was classed as inactive in experiment [1], in experiment [2], in [4], in experiment [9], in experiment [5] and in experiment [6]. Besides, the outcome in experiment [7] was inactive. Further, in experiment [3], the AC50 is 27.8 µM (active).

Turning to `OC(CCl)CCl`, the molecule was classed as inactive in experiment [1], in experiment [2], in experiment [3], in experiment [4], in [9] and in experiment [10]. For the same molecule, the outcome in [5], in experiment [6], in experiment [7] and in [8] was inactive.

In the case of `CCCOc1ccc(S(=O)(=O)N2CCN(CC)CC2)cc1-c1nc2c(CC)n(Cc3ccccn3)nc2c(=O)[nH]1`, the molecule was classed as inactive in [1], in [4], in [5], in [6] and in experiment [7]. Further, the AC50 in experiment [2] is 51 µM (active); in [3], 43 µM (active).

As for `Cn1c(=O)c2[nH]cnc2n(C)c1=O`, the result in [1], in [2], in experiment [3], in [4], in experiment [9] and in [10] was inactive. The outcome in experiment [5], in [6], in experiment [7] and in [8] was inactive.

As to `COS(C)(=O)=O`, the call in experiment [1], in experiment [2], in experiment [3], in [4], in experiment [5] and in experiment [6] was inactive. Besides, the outcome in [7] was inactive.

As to `CC(=O)c1ccccc1`, the molecule was classed as inactive in experiment [1], in experiment [2], in experiment [3], in [4], in experiment [9] and in experiment [5]. For the same molecule, the outcome in [6], in [7] and in experiment [8] was inactive.

As for `O=C(Cl)C(F)(F)C(F)(F)C(F)(F)C(=O)Cl`, the call in experiment [1], in experiment [2], in experiment [3], in experiment [4], in [9] and in experiment [10] was inactive. The result in [5], in experiment [6], in experiment [7] and in [8] was inactive.

Turning to `NCC(F)(F)C(F)(F)C(F)(F)C(F)(F)F`, the outcome in experiment [1], in experiment [2], in experiment [3], in [4], in experiment [9] and in experiment [5] was inactive. In addition, the result in experiment [6], in experiment [7] and in experiment [8] was inactive.

With `COc1cc(C(C)C)c2c(c1)S(=O)(=O)N(COc1cc(=O)n3cccc(OCCN4CCCCC4)c3n1)C2=O`, the AC50 was 2.75 µM (active) in experiment [1]; 10.3 µM (active) in experiment [2]; 1.29 µM (active) in experiment [3]; 4.34 µM (active) in [4]; 2.89 µM (active) in experiment [5]; 5.38 µM (active) in experiment [6]. Further, the concentration at half-maximal activity (AC50) in [7] is 8.57 µM (active). The result in experiment [10] and in experiment [8] was inactive.

Turning to `CC(C)CC(C)O` (stereo unspecified), the call in experiment [1], in experiment [2], in [3], in experiment [4], in [5] and in [6] was inactive. Also, the result in [7] was inactive.

Turning to `C[Si](C)(C)C(F)(F)C(F)(F)C(F)(F)F`, the molecule was called inactive in experiment [1], in experiment [2], in experiment [3], in [4], in [9] and in experiment [5]. Moreover, the outcome in experiment [6], in experiment [7] and in [8] was inactive.

For `FC(F)C(F)(F)COCC1CO1` (stereo unspecified), the call in experiment [1], in experiment [2], in experiment [3], in experiment [4], in [9] and in experiment [5] was inactive. Moreover, the result in experiment [6] and in experiment [7] was inactive.

In the case of `Cc1nccn1-c1ccc(Sc2cccc(C3(C(N)=O)CCOCC3)c2)cc1`, the concentration at half-maximal activity (AC50) was 2.85 µM (active) in experiment [1], 0.858 µM (active) in experiment [3] and 3.22 µM (active) in experiment [4]. The molecule was called inactive in experiment [2], in experiment [5], in experiment [6], in [7] and in experiment [8].

As for `C=CCc1cc(S(=O)(=O)c2ccc(O)c(CC=C)c2)ccc1O`, the molecule was called inactive in [1], in experiment [2], in experiment [4] and in experiment [8]. In addition, the AC50 in experiment [3] is 7.04 µM (active); in experiment [10] it was 32 µM (active); in experiment [5], 12.8 µM (active); in experiment [6] it was 32 µM (active); in experiment [7], 27.1 µM (active).

Take `Cn1cc[nH]c1=S`: the molecule was classed as inactive in experiment [1], in experiment [2], in experiment [3], in experiment [4], in experiment [9] and in experiment [5]. Moreover, the outcome in experiment [6], in experiment [7] and in [8] was inactive.

`CCc1ccc(O)c(C(C)(C)C)c1`: the concentration at half-maximal activity (AC50) in [1] was 33.4 µM (active); in experiment [3] it was 27.7 µM (active); in experiment [10], 32.2 µM (active); in [5], 39.3 µM (active); in [6], 34.6 µM (active); in experiment [7], 39 µM (active). In addition, the result in experiment [2], in experiment [4], in experiment [9] and in [8] was inactive.

Regarding `O=C(O)CO`, the call in [1], in experiment [2], in experiment [3], in [4] and in experiment [8] was inactive.

As to `CCN(CC)C(=S)SSC(=S)N(CC)CC`, the AC50 in [1] was 83.7 µM (active); in experiment [2], 27.6 µM (active); in experiment [3] it was 184 µM (active); in experiment [4], 144 µM (active); in experiment [9], 137 µM (active); in [5] it was 20.6 µM (active). Besides, the half-maximal activity concentration (AC50) in [6] was 28.9 µM (active); in experiment [7], 32.3 µM (active). Moreover, in experiment [8], the call was inactive.

With `CC[C@H](C)C(=O)O[C@H]1C[C@H](O)C=C2C=C[C@H](C)[C@H](CC[C@@H](O)C[C@@H](O)CC(=O)O)[C@H]21`, the molecule was called inactive in [1], in experiment [2], in experiment [3], in [4], in experiment [10] and in experiment [5]. In addition, the outcome in [6] and in [7] was inactive.
